Values without a mark were called inactive. Results filed as inconclusive are left out. Entries that show only a call come without a potency. The source made the active and inactive calls. Unless noted, calls follow the shape of the dose curve; as a rule, active = well fitted curve in the direction sought with a large enough effect; inconclusive = small, poorly fitted or top-dose-only effect, or another doubt; inactive = no such curve, though single readings can be large; an effect the other way counts as inactive or inconclusive.
Experiments:
Hek293T = assay: Primary qHTS to identify gynecologic anti-cancer compounds using libraries of approved drugs and bioactive compounds (AID 1345084); conditions: Gynecologic cancer cell panel viability, ATPlite luminescence, 48 h, control line for the selectivity index; series mostly up to 57.5 µM; also: nearly all actives have a fitted effect of over 55% in size
Summary of the method: (§1)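 Cells, 1,000 per well, plated 16 h, then exposed 48 h at 37 C to compounds. Viability by ATPlite luminescence after 15 min at room temperature.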

JEG-3 = assay: as above; conditions: Gynecologic cancer cell panel viability, ATPlite luminescence, 48 h; series mostly up to 57.5 µM
Summary of the method: as §1

OV90 = assay: as above; conditions: Gynecologic cancer cell panel viability, ATPlite luminescence, 48 h; series mostly up to 57.5 µM
Summary of the method: as §1

PA-1 = assay: as above; conditions: Gynecologic cancer cell panel viability, ATPlite luminescence, 48 h; series mostly up to 57.5 µM
Summary of the method: as §1

SKOV3 = assay: as above; conditions: Gynecologic cancer cell panel viability, ATPlite luminescence, 48 h; series mostly up to 57.5 µM
Summary of the method: as §1

Tov-21-G = assay: as above; conditions: Gynecologic cancer cell panel viability, ATPlite luminescence, 48 h; series mostly up to 57.5 µM
Summary of the method: as §1

Tov112D = assay: as above; conditions: Gynecologic cancer cell panel viability, ATPlite luminescence, 48 h; series mostly up to 57.5 µM
Summary of the method: as §1

[1] = Drug repurposing screens with cells derived from glioblastoma tumor samples (AID 1345199); conditions: GBM patient neurospheres viability, ATP luminescence, 48 h; also: nearly all actives have a fitted effect of over 40% in size; also: potency is read from the fitted curve at half-maximal effect
Summary of the method: (§2)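 Primary testing used CD133+ neurospheres from four GBM patients, seven concentrations, 48 h exposure and ATP-based viability; confirmation added three slower-growing patient lines.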

[2] = target: Nuclear receptor subfamily 1 group I member 2 (Rattus norvegicus) (UniProt Q9R1A7); assay: qHTS assay for small molecule activators of the rat pregnane X receptor (rPXR) signaling pathway (AID 651751; call rule not given here); conditions: rPXR reporter cells, luciferase (One-Glo), 24 h
[3] = qHTS assay for small molecule activators of the human pregnane X receptor (PXR) signaling pathway (AID 720659; call rule not given here)
astro = assay: Drug repurposing screens with cells derived from glioblastoma tumor samples (AID 1345199); conditions: viability, ATP luminescence, 48 h; series mostly up to 45.9 µM; also: nearly all actives have a fitted effect of over 40% in size; also: potency is read from the fitted curve at half-maximal effect
Summary of the method: as §2

[4] = at 46.1 µM (top of the series), tumour line C
[5] = at 45.9 µM (top of the series), tumour line B
[6] = at 45.9 µM (top of the series), tumour line D
[7] = at 46 µM (top of the series), tumour line A
[8] = at 20 µM (top of the series), tumour line C
[9] = at 21.2 µM (top of the series), tumour line B
[10] = at 21.2 µM (top of the series), tumour line D
[11] = at 21.3 µM (top of the series), tumour line A

Chain of Nuclear receptor subfamily 1 group I member 2 (Rattus norvegicus) (Q9R1A7 whole entry, looked up): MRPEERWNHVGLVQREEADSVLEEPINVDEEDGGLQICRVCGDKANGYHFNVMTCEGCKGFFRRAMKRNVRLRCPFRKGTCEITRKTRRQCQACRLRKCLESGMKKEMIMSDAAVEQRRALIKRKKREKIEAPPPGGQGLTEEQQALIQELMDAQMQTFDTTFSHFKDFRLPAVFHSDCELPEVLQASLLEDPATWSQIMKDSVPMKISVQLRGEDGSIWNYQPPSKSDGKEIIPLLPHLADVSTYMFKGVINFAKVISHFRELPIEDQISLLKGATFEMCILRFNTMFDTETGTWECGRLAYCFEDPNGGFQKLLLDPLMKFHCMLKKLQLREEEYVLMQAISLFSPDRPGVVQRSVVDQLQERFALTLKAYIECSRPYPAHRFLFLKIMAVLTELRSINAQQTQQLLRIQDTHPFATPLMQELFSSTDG

Row | SMILES | outcome (Hek293T) | outcome (JEG-3) | Potency (OV90) | outcome (PA-1) | outcome (SKOV3) | outcome (Tov-21-G) | outcome (Tov112D) | activity, negative = cell killing [1, 4] [%] | Potency ([1]; tumour line A) | max response [2] [%] | outcome [3] | activity, negative = cell killing [1, 5] [%] | outcome (astro) | activity, negative = cell killing [1, 6] [%] | activity, negative = cell killing [1, 7] [%] | activity, negative = cell killing [1, 8] [%] | activity, negative = cell killing [1, 9] [%] | activity, negative = cell killing [1, 10] [%] | activity, negative = cell killing [1, 11] [%]
1 | O=C1c2cccc(O)c2C(=O)c2c(O)cccc21 | inactive | inactive | inactive | inactive | inactive | inactive | inactive | -4.97 | 11.2 µM (active) | 4.48 | inactive |  |  |  |  |  |  |  | 
2 | C[C@H]1COc2c(C3(N)CC3)c(F)cc3c(=O)c(C(=O)O)cn1c23 | inactive | inactive | inactive | inactive | inactive | inactive | inactive | -15.1 |  |  |  | -13.2 | inactive |  |  |  |  |  | 
3 | Nc1ncnc2c1ncn2[C@@H]1O[C@H](COP(=O)(O)O)[C@@H](O)[C@H]1O | inactive | inactive | inactive | inactive |  | inactive | inactive | -13.6 |  |  |  | 4.49 | inactive | 20.2 | -19.3 |  |  |  | 
4 | CC[C@]12CCCN3CCc4c(n(c5ccccc45)[C@@](O)(C(=O)OC)C1)[C@@H]32 | inactive | inactive | inactive | inactive |  | inactive | inactive | -21.5 | 17.8 µM (active) |  |  | -12.1 | inactive | 5.83 |  |  |  |  | 
5 | CC[N+](C)(CC)CCOC(=O)C1c2ccccc2Oc2ccccc21 | inactive | inactive | inactive | inactive |  | inactive | inactive | -9.49 |  |  |  | -11.7 | inactive | 10.5 | -6.39 |  |  |  | 
6 | CC(=O)N1C[C@H](O)C[C@H]1C(=O)O | inactive | inactive | inactive | inactive |  | inactive | inactive | -5.75 |  |  |  | -12.7 |  | 12.1 | -19.6 |  |  |  | 
7 | CC(=O)N[C@@H](Cc1ccc(O)cc1)C(=O)O | inactive | inactive | inactive | inactive | inactive | inactive | inactive | 6.62 |  |  |  | -9.92 | inactive | -7.49 |  |  |  |  | 
8 | COC(=O)c1cccnc1 | inactive | inactive | inactive | inactive |  | inactive | inactive | 40.1 |  |  |  | -7.13 | inactive | -4.81 | -28.2 |  |  |  | 
9 | CCCCCCCC(=O)OCC(COC(=O)CCCCCCC)OC(=O)CCCCCCC | inactive | inactive | inactive | inactive | inactive | inactive | inactive | -9.12 |  | -0.801 | inactive | -10.1 |  | -25.3 |  |  |  |  | 
10 | CC(=O)OCC(=O)[C@@]1(O)CC[C@H]2[C@@H]3CCC4=CC(=O)C=C[C@]4(C)[C@@]3(F)[C@@H](O)C[C@@]21C | inactive | inactive | inactive | inactive |  | inactive | inactive |  |  |  |  |  |  |  |  | 11.3 | 1.05 | -1.44 | -7.16
11 | CC1CCN(CCCC(=O)c2ccc(F)cc2)CC1 | inactive | inactive | inactive | inactive | inactive | inactive | inactive |  | 10 µM (active) |  |  | -15.8 | inactive |  |  |  |  |  | 
12 | O=C(O)C(S)C(S)C(=O)O (stereo not given) | inactive | inactive | inactive | inactive | inactive | inactive | inactive |  |  |  |  |  | inactive |  |  |  |  |  | 
13 | O=C(OOC(=O)c1ccccc1)c1ccccc1 | inactive | inactive | inactive | inactive | inactive | inactive | inactive | -4.84 |  | -0.865 | inactive | -7.59 | inactive | -7.12 |  |  |  |  | 
14 | Cc1c(Cn2ccnc2)c2ccccc2n1CCC(=O)O | inactive | inactive | inactive | inactive |  | inactive | inactive | -6.27 |  |  |  | 1.3 | inactive | -4.06 | -28 |  |  |  | 
15 | O=C(CN1CCNCC1)NC1CCCCC1 | inactive | inactive | inactive | inactive | inactive | inactive | inactive | -22.5 |  |  |  | -13.1 | inactive | -7.64 |  |  |  |  | 
16 | O=C(O)COC(=O)Cc1ccccc1Nc1c(Cl)cccc1Cl | inactive | inactive | inactive | inactive |  | inactive | inactive |  |  |  |  |  | inactive |  |  | -2.19 | -12.4 | -4.64 | -12.9
17 | CC(=O)[C@@]1(O)CC[C@H]2[C@@H]3C[C@H](C)C4=CC(=O)C=C[C@]4(C)[C@@]3(F)[C@@H](O)C[C@@]21C | inactive | inactive | inactive | inactive |  | inactive | inactive |  |  |  |  |  | inactive |  |  | -10.6 | 4.4 | -1.22 | 13.1
18 | CC(=O)Nc1cccc(O)c1 | inactive | inactive | inactive | inactive | inactive | inactive | inactive | -17.1 |  | -4.25 | inactive | -7.47 |  | -9.18 |  |  |  |  | 

From PubChem BioAssay (NCATS)
